# From PubChem BioAssay (NCATS)
# “And” between values parts separate entries of the source, which are not always exact repeats. Identical values can stand only once. Inconclusive results are not listed. A call without a number means that no potency is given here. The source made the active and inactive calls. Unless noted, calls follow the shape of the dose curve; as a rule, active = well fitted curve in the direction sought with a large enough effect; inconclusive = small, poorly fitted or top-dose-only effect, or another doubt; inactive = no such curve, though single readings can be large; an effect the other way counts as inactive or inconclusive.
# Key:
# [1] = molecular target: T1, Hexokinase-4 (Homo sapiens) + Glucokinase regulatory protein (Homo sapiens) (UniProt P35557+Q14397); test: qHTS assay for inhibitors of recombinant human GCK-GKRP interaction: Diaphorase-coupled assay (AID 743205)
# Procedure, shortened: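 Compounds pre-incubated 20 min with substrate, then 10 nM GST-GCK with 10 nM FLAG-GKRP added. GCK activity coupled via G6PDH and diaphorase to resorufin (5 mM glucose, 0.4 mM ATP, 0.15 mM NADP+, pH 7.6), read kinetically over 30 minutes at Ex 525/Em 590 nm.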
# [2] = molecular target: T1, Hexokinase-4 (Homo sapiens) + Glucokinase regulatory protein (Homo sapiens); test: qHTS assay for inhibitors of recombinant human GCK-GKRP interaction: ADP-Glo assay (AID 743206)
# Procedure, shortened: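 GST-GCK and FLAG-GKRP (15 nM each in the dispensed mix, with 2 uM S6P) react with 0.4 mM ATP and 5 mM glucose (final) in Hepes pH 7.6 for 60 min at room temperature. ADP is measured by ADP-Glo luminescence.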
# [3] = molecular target: T1, Hexokinase-4 (Homo sapiens) + Glucokinase regulatory protein (Homo sapiens); test: qHTS assay for inhibitors of recombinant human GCK-GKRP interaction: HTRF assay (AID 743207)
# Procedure, shortened: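 HTRF binding of 5 nM GST-GCK and 5 nM FLAG-GKRP with 2 uM S6P in pH 7.1 Hepes buffer (MgCl2, KCl, DTT, Tween 20, BSA). Anti-FLAG XL665 and anti-GST donor added, 60 min at room temperature; 665/615 nm read, normalized to with- and without-GCK controls.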
# [4] = qHTS Assay for Identifying Gametocytocidal Compounds (AID 743244); also: potency is read from the fitted curve at half-maximal effect;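 as to max response: actives lower the fluorescent signal which means gametocytes are killed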; details: P. falciparum 3D7 stage III-V gametocytes, alamarBlue, 72 h; max response: stronger effect = lower value
# Procedure, shortened: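 A resazurin-based viability read-out was applied to mature P. falciparum gametocytes: 72 h compound treatment, then 24 h dye incubation, with falling fluorescence signalling gametocytocidal effect.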
# [5] = qHTS assay for measurement of the activity of small molecule inhibitors on Zika virus induced Caspase-3 activity in human astrocytoma cells (AID 1224859)
# Procedure, shortened: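 Readout is luminescence from Caspase-Glo 3/7 added after a 6 h ZIKV infection (2 FFU/cell) of compound-pretreated (1 h) SNB-19 cells; data expressed as % inhibition versus uninfected and infected wells.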
# [6] = qHTS assay for small molecule agonists of the antioxidant response element (ARE) signaling pathway measured by Nrf2-dependant transcriptional activity (AID 720636; active = well fitted curve in the direction sought with a large enough effect in the repeat runs; an effect the other way counts as inactive or inconclusive; also: potency is read from the fitted curve at half-maximal effect)
# Procedure, shortened: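 HepG2 ARE-luc reporter line, 1% dialyzed FBS; 6 hr attachment at 37 C, compound pinned in, 16 hr at 37 C/5% CO2; ONE-Glo, 30 min RT, luminescence read.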
# [7] = qHTS assay for small molecule agonists of the antioxidant response element (ARE) signaling pathway measured by Nrf2-dependant transcriptional activity - cell viability counter screen (AID 720653; active = well fitted curve in the direction sought with a large enough effect in the repeat runs; an effect the other way counts as inactive or inconclusive; also: potency is read from the fitted curve at half-maximal effect); details: ARE-bla HepG2 viability, CellTiter-Glo ATP luminescence, 16 h; max response: stronger effect = lower value
# Procedure, shortened: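 ARE-bla HepG2 cells (2,000/well) rested 5 hrs at 37C/5% CO2, then exposed to compounds in DMSO for 16 hrs. Viability was read in the same wells as intracellular ATP by luminescence, 30 min at room temperature after reagent addition.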
# [8] = qHTS assay for cell viability of the p53RE-bla HCT-116 cell line (AID 743292); also: nearly all actives have a fitted effect of over 55% in size; also: potency is read from the fitted curve at half-maximal effect
# Procedure, shortened: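 Luminescent ATP quantitation (CellTiter-Glo) served as the viability read-out; reagent was added after 16 h compound exposure at 37 C and read after 30 min at room temperature. Cells: p53RE-bla HCT-116, 4,000 per well.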
# [9] = qHTS for Activators of Parkin Expression: LOPAC Validation Assay (FLuc Reporter) (AID 720573)
# Procedure, shortened: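 Neuronal cell line stably expressing FLuc/NLuc coincidence reporter under the Parkin promoter, 1,500 cells/well, dosed 24 h after seeding in 7-point series for 24 h at 37 C. FLuc luminescence read; normalized to DMSO and positive control (100%).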
# [10] = qHTS assay for cell viability of HEK293 cells (AID 743288); details: ATP luminescence (CellTiter-Glo), 18 h; max response: stronger effect = lower value; also: nearly all actives have a fitted effect of over 50% in size; also: potency is read from the fitted curve at half-maximal effect
# Procedure, shortened: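 Parental HEK293 cells, 2,000 per well, preincubated at least 5 h at 37 C, then exposed to compounds in DMSO for 18 h at 37 C. Viability by CellTiter-Glo ATP luminescence after 30 min at room temperature.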
# [11] = qHTS profiling for inhibitors of Plasmodium falciparum (3D7) proliferation (AID 743322; call rule not given here;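 also: infected erythrocytes exposed to compound for 72 h before lysis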); details: P. falciparum 3D7 proliferation; at 28.7 µM (top of the series) unless noted
# Procedure, shortened: (§1)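 Erythrocytes infected with P. falciparum (0.3% parasitemia, 2.5% hematocrit) incubated with compounds 72 h at 37 C, 5% CO2. Lysis with saponin/Triton buffer containing SYBR Green I, overnight at room temperature in the dark; DNA fluorescence (485/535 nm) normalised to 0.29 uM artemisinin and DMSO.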
# [12] = qHTS profiling for inhibitors of Plasmodium falciparum (DD2) proliferation (AID 743323; call rule not given here); details: lower = more inhibition; at 28.7 µM (top of the series) unless noted
# Procedure, shortened: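 P. falciparum Dd2-infected erythrocytes (0.3% parasitemia, 2.5% hematocrit) exposed 72 h at 37 C, 5% CO2. Lysis with SYBR Green, overnight at room temperature, fluorescence 485/535 nm; normalized to 0.29 uM artemisinin and DMSO.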
# [13] = qHTS profiling for inhibitors of Plasmodium falciparum (HB3) proliferation (AID 743324); details: Plasmodium falciparum HB3 blood-stage proliferation; at 28.7 µM (top of the series) unless noted
# Procedure, shortened: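 P. falciparum HB3 grown in erythrocytes (0.3% parasitemia, 2.5% hematocrit final) with compound for 72 h at 37 C, 5% CO2. Parasite DNA detected by SYBR Green after saponin/triton lysis overnight; normalized to 0.29 uM artemisinin and DMSO.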
# [14] = qHTS profiling of the MIPE4 collection as inhibitors of Plasmodium falciparum (3D7) proliferation (AID 743344; call rule not given here); details: P. falciparum 3D7 in erythrocytes, SYBR Green DNA fluorescence, 72 h; at 28.5 µM (top of the series)
# Procedure, shortened: as §1
# [15] = qHTS profiling of the MIPE4 collection as inhibitors of Plasmodium falciparum (DD2) proliferation (AID 743345; call rule not given here); details: P. falciparum Dd2 in erythrocytes, SYBR Green DNA, 72 h; at 28.5 µM (top of the series)
# Procedure, shortened: as §1
# [16] = qHTS profiling of the MIPE4 collection as inhibitors of Plasmodium falciparum (DD2) proliferation (Rep 2) (AID 743346; call rule not given here); details: P. falciparum Dd2 in erythrocytes, SYBR Green DNA, 72 h; at 28.5 µM (top of the series)
# Procedure, shortened: as §1
# [17] = qHTS profiling of the MIPE4 collection as inhibitors of Plasmodium falciparum (HB3) proliferation (AID 743347; call rule not given here); details: P. falciparum HB3 in erythrocytes, SYBR Green DNA, 72 h; at 28.5 µM (top of the series)
# Procedure, shortened: as §1
# [18] = qHTS assay to identify small molecule inhibitors of chordoma cells - UCH-1 (AID 1259355); also: nearly all actives have a fitted effect of over 55% in size
# Procedure, shortened: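 Luminescent ATP read-out (CellTiter-Glo, 30min at room temperature) measured viability of UCH-1 cells exposed for 48hr to test drugs at 15 concentrations, co-dosed with a five-agent combination of auranofin, camptothecin, doxorubicin, rubitecan and topotecan.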
# T1 sequence (P35557 whole entry, looked up): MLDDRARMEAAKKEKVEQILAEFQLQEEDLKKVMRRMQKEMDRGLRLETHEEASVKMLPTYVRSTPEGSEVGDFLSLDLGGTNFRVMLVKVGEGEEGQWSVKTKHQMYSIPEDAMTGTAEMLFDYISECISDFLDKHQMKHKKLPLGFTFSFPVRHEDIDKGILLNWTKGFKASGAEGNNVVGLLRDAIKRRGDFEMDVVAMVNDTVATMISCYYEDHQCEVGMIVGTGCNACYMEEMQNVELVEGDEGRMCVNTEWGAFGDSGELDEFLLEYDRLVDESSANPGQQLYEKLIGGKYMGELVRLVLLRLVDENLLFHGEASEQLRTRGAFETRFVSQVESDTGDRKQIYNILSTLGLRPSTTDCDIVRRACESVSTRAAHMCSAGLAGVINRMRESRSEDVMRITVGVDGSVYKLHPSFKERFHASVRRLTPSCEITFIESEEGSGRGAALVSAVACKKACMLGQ
# T1 sequence (Q14397 whole entry, looked up): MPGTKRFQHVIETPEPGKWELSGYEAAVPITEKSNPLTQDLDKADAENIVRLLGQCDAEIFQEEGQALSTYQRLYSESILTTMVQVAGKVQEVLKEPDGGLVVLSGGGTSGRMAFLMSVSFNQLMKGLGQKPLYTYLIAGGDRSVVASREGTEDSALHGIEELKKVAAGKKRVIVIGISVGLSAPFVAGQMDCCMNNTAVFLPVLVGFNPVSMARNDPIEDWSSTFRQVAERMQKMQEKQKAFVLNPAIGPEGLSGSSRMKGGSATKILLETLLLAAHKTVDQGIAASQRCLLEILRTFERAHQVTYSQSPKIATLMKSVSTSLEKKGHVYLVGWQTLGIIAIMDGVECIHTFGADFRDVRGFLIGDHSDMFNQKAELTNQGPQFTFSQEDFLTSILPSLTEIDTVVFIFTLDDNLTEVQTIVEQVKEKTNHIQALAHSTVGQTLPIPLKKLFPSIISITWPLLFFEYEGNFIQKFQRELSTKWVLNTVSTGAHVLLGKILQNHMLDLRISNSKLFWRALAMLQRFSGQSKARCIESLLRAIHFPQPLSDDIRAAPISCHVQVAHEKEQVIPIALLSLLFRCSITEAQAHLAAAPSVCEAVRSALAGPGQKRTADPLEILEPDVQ
smiles,measurement,setting,value
CCCC1(C)C(C#N)(C#N)C1(C#N)C#N,outcome,[1],inactive
same,Potency,[2],inactive
same,Potency,[3],inactive
same,Potency,[4],2.24 µM (active)
same,Potency,[5],inactive
NCCO,Potency,[6],inactive
same,max response,[7],3.76% (inactive)
same,max response,[4],6.49% (inactive)
same,Potency,[8],inactive
same,Potency,[5],inactive
CCCn1c(=O)c2[nH]c(-c3ccc(OCC(=O)NCCN)cc3)nc2n(CCC)c1=O,outcome,[1],inactive
same,Potency,[2],inactive
same,Potency,[3],inactive
same,Potency,[5],inactive
Nc1ncnc2c1ncn2[C@@H]1O[C@H](COP(=O)(O)CP(=O)(O)OP(=O)(O)O)[C@@H](O)[C@H]1O,Potency,[9],inactive
same,outcome,[1],inactive
same,Potency,[2],inactive
same,max response,[4],13.9% (inactive)
same,Potency,[5],inactive
N=C(N)SCCc1ccc(CCSC(=N)N)cc1,outcome,[1],inactive
same,Potency,[2],inactive
same,Potency,[3],inactive
same,max response,[4],24% (inactive)
same,Potency,[5],inactive
CN(C)c1ccc(N=NS(=O)(=O)O)cc1,Potency,[6],54.5 µM (active)
same,max response,[7],-12.4% (inactive) and -28.6% (inactive)
same,Potency,[4],35.5 µM (active)
same,max response,[10],-6.45% (inactive) and -13.1% (inactive)
same,Potency,[8],inactive
same,Potency,[5],inactive
O=C(OCc1ccccc1)c1ccccc1,Potency,[6],inactive
same,max response,[7],-0.23% (inactive)
same,max response,[4],-5.44% (inactive)
same,max response,[10],-7.64% (inactive)
same,Potency,[8],inactive
same,Potency,[5],inactive
Nc1nc(Nc2ccccc2)nc2c1ncn2[C@@H]1O[C@H](CO)[C@@H](O)[C@H]1O,Potency,[9],inactive
same,outcome,[1],inactive
same,Potency,[2],inactive
same,max response,[4],17.1% (inactive)
same,Potency,[5],inactive
C[C@@H](NC(=O)/C(C#N)=C/c1ccc(O)c(O)c1)c1ccccc1,Potency,[9],inactive
same,outcome,[1],inactive
same,Potency,[2],inactive
same,max response,[4],3.77% (inactive)
same,Potency,[5],inactive
CC(C)CC(NP(=O)(O)O[C@@H]1O[C@@H](C)[C@H](O)[C@@H](O)[C@H]1O)C(=O)NC(Cc1c[nH]c2ccccc12)C(=O)O (stereo not given in full),Potency,[9],inactive
same,outcome,[1],inactive
same,Potency,[2],inactive
same,max response,[4],18.7% (inactive)
same,Potency,[5],inactive
CC1OC1P(=O)(O)O (stereo not given),outcome,[1],inactive
same,Potency,[2],inactive
same,Potency,[3],inactive
same,max response,[4],-9.6% (inactive)
same,Potency,[5],inactive
C[N+]1(C)CCC(OC(=O)C(c2ccccc2)c2ccccc2)CC1,outcome,[1],inactive
same,Potency,[2],inactive
same,Potency,[3],inactive
same,Potency,[5],inactive
CNC(=O)[C@H]1O[C@@H](n2cnc3c(NCc4cccc(I)c4)ncnc32)[C@H](O)[C@@H]1O,outcome,[1],inactive
same,Potency,[2],inactive
same,Potency,[3],inactive
same,max response,[4],55.6% (inactive)
same,Potency,[5],inactive
S=c1[nH]c2ccccc2s1,Potency,[6],inactive
same,max response,[7],-14.2% (inactive) and -2.08% (inactive)
same,max response,[10],3.04% (inactive) and -5.55% (inactive)
same,Potency,[8],inactive
same,Potency,[5],inactive
O=C1NC(=O)/C(=C/c2ccc3nccnc3c2)S1,outcome,[1],inactive
same,Potency,[2],inactive
same,Potency,[3],inactive
same,max response,[4],-5.45% (inactive)
same,Potency,[5],inactive
O=C(c1ccc(OCCCc2cnc[nH]2)cc1)C1CC1,outcome,[1],inactive
same,Potency,[2],inactive
same,Potency,[3],inactive
same,max response,[4],42% (inactive)
same,Potency,[5],inactive
OC[C@H]1O[C@@H](n2cnc3c(Nc4ccccc4)ncnc32)[C@H](O)[C@@H]1O,outcome,[1],inactive
same,Potency,[2],inactive
same,Potency,[3],inactive
same,max response,[4],-5.57% (inactive)
same,Potency,[5],inactive
CCNC(=O)[C@H]1O[C@@H](n2cnc3c(N)nc(NCCc4ccc(CCC(=O)O)cc4)nc32)[C@H](O)[C@@H]1O,outcome,[1],inactive
same,Potency,[2],inactive
same,Potency,[3],inactive
same,max response,[4],-4.57% (inactive)
same,Potency,[5],inactive
CO/N=C(\C(=O)N[C@@H]1C(=O)N2C(C(=O)O)=C(COC(C)=O)CS[C@H]12)c1csc(N)n1,outcome,[1],inactive
same,Potency,[2],inactive
same,Potency,[3],inactive
same,max response,[4],5.62% (inactive)
same,Potency,[5],inactive
CN(C)c1ccc(C(=C2C=CC(=[N+](C)C)C=C2)c2ccccc2)cc1,Potency,[6],inactive
same,Potency,[7],6.31 µM (active)
same,Potency,[10],3.55 µM (active)
same,Potency,[8],3.98 µM (active)
same,Potency,[5],inactive
CCCCC/C=C\CC(O)/C=C/c1cccc(CC(O)CCCCO)n1 (stereo not given),outcome,[1],inactive
same,Potency,[2],inactive
same,Potency,[3],inactive
same,Potency,[5],inactive
O=C1CN(/N=C/c2ccc([N+](=O)[O-])o2)C(=O)N1,Potency,[6],inactive
same,max response,[4],3.97% (inactive)
same,Potency,[8],inactive
same,Potency,[5],inactive
CC[C@@H](C)[C@H]1O[C@]2(CC[C@H]1C)C[C@@H]1C[C@@H](CC=C(C)[C@@H](O[C@H]3C[C@H](OC)[C@@H](O[C@H]4C[C@H](OC)[C@@H](O)[C@H](C)O4)[C@H](C)O3)[C@@H](C)C=CC=C3CO[C@@H]4[C@H](O)C(C)=C[C@@H](C(=O)O1)[C@]34O)O2,Potency,[3],inactive
same,remaining parasite growth % (stronger effect = lower value),[11],-0.904%
same,"activity, percent of control",[12],-0.0225%
same,"remaining proliferation (% of control), lower = more inhibition",[13],-0.425%
same,"parasite growth, % of DMSO control",[14],35.5%
same,"parasite growth remaining, % of DMSO control (lower = more inhibition)",[15],6.32%
same,"parasite growth, % of control (lower = inhibition)",[16],38.4%
same,"growth, % of control",[17],12.5%
N=C1N=C(N)c2cc3ccccc3cc21,Potency,[6],inactive
Nc1ccc(O)c(C(=O)O)c1,Potency,[6],inactive
C=CC(C)=C[C@@]1(C)SC(=O)C(C)=C1O,remaining parasite growth % (stronger effect = lower value),[11],98%
same,"activity, percent of control",[12],98.3%
same,"remaining proliferation (% of control), lower = more inhibition",[13],92.5%
same,"parasite growth, % of DMSO control",[14],98.9%
same,"parasite growth remaining, % of DMSO control (lower = more inhibition)",[15],108%
same,"parasite growth, % of control (lower = inhibition)",[16],151%
same,"growth, % of control",[17],77.3%
COC(=O)C1=C(C)NC(C)=C(C(=O)OCC(C)C)C1c1ccccc1[N+](=O)[O-] (stereo not given),"parasite growth, % of DMSO control",[14],5.69%
same,"parasite growth remaining, % of DMSO control (lower = more inhibition)",[15],15%
same,"parasite growth, % of control (lower = inhibition)",[16],8.98%
same,"growth, % of control",[17],9.44%
CC(C(=O)O)c1ccc2c(c1)[nH]c1ccc(Cl)cc12 (stereo not given),Potency,[18],inactive
